Drawing on publication PMC11006913, this text covers binding signal for 6 sequences.

Changes are numbered by the printed parent chain.

Holding throughout (experiment): PBM; 200 nM protein, PBS
Details in all cases: dsDNA, one strand shown

The target in assay [1] is HOXA4 (Homo sapiens, UniProt Q00056 201-287, W262R).
Assay [2] addresses HOXB6 (Homo sapiens, UniProt P17509 132-218, K202E).
The target in assay [3] is HOXA4 (Homo sapiens, UniProt Q00056 201-287, R217L).
Assay [4] addresses T1, NKX2-6 (Homo sapiens, UniProt A6NCS4 118-204).
T1 sequence: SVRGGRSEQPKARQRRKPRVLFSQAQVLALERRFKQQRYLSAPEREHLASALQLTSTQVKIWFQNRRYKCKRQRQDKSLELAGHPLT

For assay [5], the target named is HOXA4 (Homo sapiens, UniProt Q00056 201-287).
Chain of HOXA4 (Homo sapiens, UniProt Q00056 201-287) (Q00056 201-287): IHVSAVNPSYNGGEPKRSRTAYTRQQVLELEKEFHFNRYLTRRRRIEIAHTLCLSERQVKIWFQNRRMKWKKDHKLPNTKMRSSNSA
Assay [6] deals with T2, NKX2-6 (Homo sapiens, UniProt A6NCS4 118-204, F151L).
T2 sequence: T1 sequence with F34L

Assay [7] addresses HOXA4 (Homo sapiens, UniProt Q00056 201-287, W262F).
The target of assay [8] is HOXB6 (Homo sapiens, UniProt P17509 132-218).
Chain of HOXB6 (Homo sapiens, UniProt P17509 132-218) (P17509 132-218): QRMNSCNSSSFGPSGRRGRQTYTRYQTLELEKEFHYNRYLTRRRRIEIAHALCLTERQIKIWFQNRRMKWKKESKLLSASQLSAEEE
The target in assay [9] is HOXC9 (Homo sapiens, UniProt P31274 178-260, K195R).
Chain of HOXC9 (Homo sapiens, UniProt P31274 178-260, K195R) (P31274 178-260 K195R): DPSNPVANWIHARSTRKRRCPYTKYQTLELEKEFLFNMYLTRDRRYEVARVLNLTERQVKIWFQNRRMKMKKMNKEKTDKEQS
Assay [10] concerns the target HOXC9 (Homo sapiens, UniProt P31274 178-260).
The target of assay [11] is ALX1 (Homo sapiens, UniProt Q15699 118-204, L144V).
Chain of ALX1 (Homo sapiens, UniProt Q15699 118-204, L144V) (Q15699 118-204 L144V): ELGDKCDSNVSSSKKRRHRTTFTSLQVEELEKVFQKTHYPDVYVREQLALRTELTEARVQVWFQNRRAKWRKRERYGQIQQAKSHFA
Assay [12] deals with HOXC9 (Homo sapiens, UniProt P31274 178-260, R193K).
Chain of HOXC9 (Homo sapiens, UniProt P31274 178-260, R193K) (P31274 178-260 R193K): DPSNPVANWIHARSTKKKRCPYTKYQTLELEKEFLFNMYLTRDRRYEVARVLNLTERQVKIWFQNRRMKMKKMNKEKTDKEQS
Assay [13] concerns the target ALX1 (Homo sapiens, UniProt Q15699 118-204, L144R).
Assay [14] addresses PROP1 (Homo sapiens, UniProt O75360 56-141).
Assay [15] deals with PROP1 (Homo sapiens, UniProt O75360 56-141, R99H).
Chain of PROP1 (Homo sapiens, UniProt O75360 56-141, R99H) (O75360 56-141 R99H): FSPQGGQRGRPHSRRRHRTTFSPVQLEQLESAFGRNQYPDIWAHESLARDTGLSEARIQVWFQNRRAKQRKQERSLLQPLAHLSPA
The target of assay [16] is HOXC9 (Homo sapiens, UniProt P31274 178-260, R222W).
Chain of HOXC9 (Homo sapiens, UniProt P31274 178-260, R222W) (P31274 178-260 R222W): as the sequence (P31274 178-260 R193K) above, with K16R, R45W counted along it
In assay [17] the target is PROP1 (Homo sapiens, UniProt O75360 56-141, F88S).
Chain of PROP1 (Homo sapiens, UniProt O75360 56-141, F88S) (O75360 56-141 F88S): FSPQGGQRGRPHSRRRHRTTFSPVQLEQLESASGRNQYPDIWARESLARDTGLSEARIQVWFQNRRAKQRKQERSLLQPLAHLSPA
For assay [18], the target named is ALX1 (Homo sapiens, UniProt Q15699 118-204).
Chain of ALX1 (Homo sapiens, UniProt Q15699 118-204) (Q15699 118-204): as the sequence (Q15699 118-204 L144V) above, with V27L counted along it
Assay [19] concerns the target ALX4 (Homo sapiens, UniProt Q9H161 200-286).
The target in assay [20] is ALX4 (Homo sapiens, UniProt Q9H161 200-286, Q225E).
Chain of ALX4 (Homo sapiens, UniProt Q9H161 200-286, Q225E) (Q9H161 200-286 Q225E): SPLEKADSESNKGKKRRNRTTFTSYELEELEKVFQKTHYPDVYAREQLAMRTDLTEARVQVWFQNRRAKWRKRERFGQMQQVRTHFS
Assay [21] concerns the target T3, PAX4 (Homo sapiens, UniProt O43316 9-242, R200K).
T3 sequence: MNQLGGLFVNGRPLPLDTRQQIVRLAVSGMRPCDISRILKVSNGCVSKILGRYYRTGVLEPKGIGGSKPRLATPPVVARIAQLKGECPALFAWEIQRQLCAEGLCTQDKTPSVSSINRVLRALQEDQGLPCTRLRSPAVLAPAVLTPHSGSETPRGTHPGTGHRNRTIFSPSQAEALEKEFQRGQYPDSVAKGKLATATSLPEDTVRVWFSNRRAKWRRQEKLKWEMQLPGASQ

Assay [22] has as its target T4, PAX4 (Homo sapiens, UniProt O43316 9-242).
T4 sequence: T3 sequence with K192R

The target in assay [23] is T5, PAX4 (Homo sapiens, UniProt O43316 9-242, R200Q).
T5 sequence: T3 sequence with K192Q

Assay [24] addresses T6, PAX4 (Homo sapiens, UniProt O43316 9-242, F177V).
T6 sequence: T3 sequence with F169V, K192R

Assay [25] deals with T7, PAX4 (Homo sapiens, UniProt O43316 9-242, F177Y).
T7 sequence: T3 sequence with F169Y, K192R

The target in assay [26] is T8, PAX4 (Homo sapiens, UniProt O43316 9-242, R227W).
T8 sequence: T3 sequence with K192R, R219W

Chain of HOXA4 (Homo sapiens, UniProt Q00056 201-287, W262F) (Q00056 201-287 W262F): as the sequence (Q00056 201-287) above, with W62F counted along it
Chain of HOXA4 (Homo sapiens, UniProt Q00056 201-287, W262R) (Q00056 201-287 W262R): as the sequence (Q00056 201-287) above, with W62R counted along it
Chain of HOXA4 (Homo sapiens, UniProt Q00056 201-287, R217L) (Q00056 201-287 R217L): as the sequence (Q00056 201-287) above, with R17L counted along it
Chain of HOXC9 (Homo sapiens, UniProt P31274 178-260) (P31274 178-260): as the sequence (P31274 178-260 R193K) above, with K16R counted along it
Chain of ALX1 (Homo sapiens, UniProt Q15699 118-204, L144R) (Q15699 118-204 L144R): as the sequence (Q15699 118-204 L144V) above, with V27R counted along it
Chain of HOXB6 (Homo sapiens, UniProt P17509 132-218, K202E) (P17509 132-218 K202E): as the sequence (P17509 132-218) above, with K71E counted along it
Chain of ALX4 (Homo sapiens, UniProt Q9H161 200-286) (Q9H161 200-286): as the sequence (Q9H161 200-286 Q225E) above, with E26Q counted along it
Chain of PROP1 (Homo sapiens, UniProt O75360 56-141) (O75360 56-141): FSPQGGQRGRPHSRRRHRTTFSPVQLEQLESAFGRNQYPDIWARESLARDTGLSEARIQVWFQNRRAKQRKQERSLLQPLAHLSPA

For GCCGGCCC, the binding signal was 9.58 upbm affinity estimate (log intensity, higher = more binding, comparable within an allelic series) in [1]; 8.94 upbm affinity estimate (log intensity, higher = more binding, comparable within an allelic series) in [2]; 9.63 upbm affinity estimate (log intensity, higher = more binding, comparable within an allelic series) in [3]; 9.25 upbm affinity estimate (log intensity, higher = more binding, comparable within an allelic series) in assay [4]; 9.78 upbm affinity estimate (log intensity, higher = more binding, comparable within an allelic series) in assay [5]; 9.24 upbm affinity estimate (log intensity, higher = more binding, comparable within an allelic series) in assay [6]. Besides, the binding signal is 9.8 upbm affinity estimate (log intensity, higher = more binding, comparable within an allelic series) in [7] and 8.94 upbm affinity estimate (log intensity, higher = more binding, comparable within an allelic series) in [8].

For the sequence CCGAGAGG, the binding signal is 9.76 upbm affinity estimate (log intensity, higher = more binding, comparable within an allelic series) in assay [1]; 9.41 upbm affinity estimate (log intensity, higher = more binding, comparable within an allelic series) in assay [9]; 9.77 upbm affinity estimate (log intensity, higher = more binding, comparable within an allelic series) in assay [3]; 9.42 upbm affinity estimate (log intensity, higher = more binding, comparable within an allelic series) in assay [10]; 6.38 upbm affinity estimate (log intensity, higher = more binding, comparable within an allelic series) in [11]; 9.45 upbm affinity estimate (log intensity, higher = more binding, comparable within an allelic series) in [12]. Moreover, the binding signal is 6.33 upbm affinity estimate (log intensity, higher = more binding, comparable within an allelic series) in assay [13]; 9.59 upbm affinity estimate (log intensity, higher = more binding, comparable within an allelic series) in assay [5]; 6.47 upbm affinity estimate (log intensity, higher = more binding, comparable within an allelic series) in assay [14]; 6.52 upbm affinity estimate (log intensity, higher = more binding, comparable within an allelic series) in assay [15]; 9.58 upbm affinity estimate (log intensity, higher = more binding, comparable within an allelic series) in [16]; 6.64 upbm affinity estimate (log intensity, higher = more binding, comparable within an allelic series) in [17]. Besides, the binding signal is 6.34 upbm affinity estimate (log intensity, higher = more binding, comparable within an allelic series) in assay [18] and 9.74 upbm affinity estimate (log intensity, higher = more binding, comparable within an allelic series) in assay [7].

On to GCGGACCC, for which the binding signal in assay [1] is 9.75 upbm affinity estimate (log intensity, higher = more binding, comparable within an allelic series); in assay [19], 8.35 upbm affinity estimate (log intensity, higher = more binding, comparable within an allelic series); in assay [20], 8.27 upbm affinity estimate (log intensity, higher = more binding, comparable within an allelic series); in assay [3], 9.74 upbm affinity estimate (log intensity, higher = more binding, comparable within an allelic series); in assay [5], 9.79 upbm affinity estimate (log intensity, higher = more binding, comparable within an allelic series); in assay [7] it was 9.89 upbm affinity estimate (log intensity, higher = more binding, comparable within an allelic series).

Consider CCCTGGTC, for which the binding signal is 9.79 upbm affinity estimate (log intensity, higher = more binding, comparable within an allelic series) in assay [1]; 9.07 upbm affinity estimate (log intensity, higher = more binding, comparable within an allelic series) in assay [21]; 9.08 upbm affinity estimate (log intensity, higher = more binding, comparable within an allelic series) in [22]; 9.68 upbm affinity estimate (log intensity, higher = more binding, comparable within an allelic series) in [3]; 9.25 upbm affinity estimate (log intensity, higher = more binding, comparable within an allelic series) in assay [23]; 9.22 upbm affinity estimate (log intensity, higher = more binding, comparable within an allelic series) in assay [24]. Also, the binding signal is 9.69 upbm affinity estimate (log intensity, higher = more binding, comparable within an allelic series) in assay [5]; 9.15 upbm affinity estimate (log intensity, higher = more binding, comparable within an allelic series) in [25]; 9.21 upbm affinity estimate (log intensity, higher = more binding, comparable within an allelic series) in assay [26]; 9.7 upbm affinity estimate (log intensity, higher = more binding, comparable within an allelic series) in assay [7].

Regarding GCACCACC, the binding signal in assay [1] is 9.87 upbm affinity estimate (log intensity, higher = more binding, comparable within an allelic series); in assay [21], 9.27 upbm affinity estimate (log intensity, higher = more binding, comparable within an allelic series); in assay [22], 9.29 upbm affinity estimate (log intensity, higher = more binding, comparable within an allelic series); in [3] it was 9.72 upbm affinity estimate (log intensity, higher = more binding, comparable within an allelic series); in [23] it was 9.35 upbm affinity estimate (log intensity, higher = more binding, comparable within an allelic series); in [24] it was 9.29 upbm affinity estimate (log intensity, higher = more binding, comparable within an allelic series). Moreover, the binding signal in assay [5] is 9.72 upbm affinity estimate (log intensity, higher = more binding, comparable within an allelic series); in [25], 9.28 upbm affinity estimate (log intensity, higher = more binding, comparable within an allelic series); in [26] it was 9.35 upbm affinity estimate (log intensity, higher = more binding, comparable within an allelic series); in assay [7] it was 9.79 upbm affinity estimate (log intensity, higher = more binding, comparable within an allelic series).

Regarding AGCCCGAG, the binding signal in [1] was 9.9 upbm affinity estimate (log intensity, higher = more binding, comparable within an allelic series); in assay [9] it was 9.64 upbm affinity estimate (log intensity, higher = more binding, comparable within an allelic series); in assay [3] it was 9.88 upbm affinity estimate (log intensity, higher = more binding, comparable within an allelic series); in assay [10], 9.62 upbm affinity estimate (log intensity, higher = more binding, comparable within an allelic series); in assay [12], 9.59 upbm affinity estimate (log intensity, higher = more binding, comparable within an allelic series); in assay [5], 9.65 upbm affinity estimate (log intensity, higher = more binding, comparable within an allelic series). Moreover, the binding signal in assay [16] was 9.78 upbm affinity estimate (log intensity, higher = more binding, comparable within an allelic series); in assay [7], 9.85 upbm affinity estimate (log intensity, higher = more binding, comparable within an allelic series).
